Reference: PubChem BioAssay (NCI)
This is part of a sample that, as a whole, favours compounds with a hit. Of some 79,000 tested, about 15% had one in any assay. Active and inactive are the calls of the source. No stated cut-off is given here; in the data, active means growth inhibition above about 70%; inactive means the rest.

Columns and labels:
[1] = NCI Yeast Anticancer Drug Screen. Data for the sgs1 strain (AID 173);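 further: 0% = growth of vehicle-only control cultures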; settings: S. cerevisiae sgs1 mutant, hits give high values
In short: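 Each compound was added to cultures of the altered yeast strain. Growth was recorded, and inhibition was derived by comparison with vehicle controls.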

[2] = NCI Yeast Anticancer Drug Screen. Data for the mlh1 rad18 strain (AID 175); settings: S. cerevisiae mlh1 rad18 strain growth inhibition, hits give high values
In short: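 Genetically defined yeast (DNA repair-deficient) exposed to compounds; growth inhibition determined relative to vehicle.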

[3] = NCI Yeast Anticancer Drug Screen. Data for the rad18 strain (AID 177); settings: S. cerevisiae rad18 mutant growth inhibition, hits give high values
In short: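 Vehicle-treated cultures served as the baseline for scoring compound-induced growth inhibition in DNA-repair-mutant yeast.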

[4] = NCI Yeast Anticancer Drug Screen. Data for the wt1 strain (AID 149);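 further: 0% = growth of vehicle-treated wt1 cultures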; settings: S. cerevisiae wt1 strain (SPY 50644) growth inhibition, hits give high values
In short: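 wt1 yeast, compound-treated; % growth inhibition vs vehicle control.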

[5] = NCI Yeast Anticancer Drug Screen. Data for the rad50EPP+ strain (AID 151);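 further: 0% = growth of vehicle-treated control cultures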; settings: S. cerevisiae rad50 mutant strain, hits give high values
In short: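 Vehicle-normalised growth inhibition; rad50EPP+ yeast strain, altered in DNA damage repair, compound-treated.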

[6] = NCI Yeast Anticancer Drug Screen. Data for the mgt1 strain (AID 153); settings: S. cerevisiae mgt1 mutant growth inhibition, hits give high values
In short: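 Vehicle-normalized growth inhibition is determined in mgt1 yeast, a strain selected for a defined alteration in DNA repair or cell cycle control.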

[7] = NCI Yeast Anticancer Drug Screen. Data for the rad50 strain (AID 155);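 further: 0% = growth of vehicle-only cultures of the same strain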; settings: S. cerevisiae rad50 strain growth inhibition, hits give high values
In short: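 Genetically altered yeast (DNA repair pathway); compound treatment; growth inhibition vs vehicle ctrl.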

[8] = NCI Yeast Anticancer Drug Screen. Data for the mec2-1 strain (AID 157); settings: S. cerevisiae mec2-1 strain, hits give high values
In short: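 Mutant yeast (mec2-1) grown with compound; growth inhibition relative to vehicle control reported.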

[9] = NCI Yeast Anticancer Drug Screen. Data for the rad14 strain (AID 159);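 further: 0% = growth of vehicle-treated control cultures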; settings: S. cerevisiae rad14 strain growth inhibition, hits give high values
In short: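 Test compounds were applied to a repair-deficient yeast strain. Its growth was then compared with that of cultures given vehicle alone, and inhibition was expressed relative to those controls.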

[10] = NCI Yeast Anticancer Drug Screen. Data for the sgs1 mgt1 strain (AID 161);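 further: 0% = growth of cultures given vehicle only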; settings: S. cerevisiae sgs1 mgt1 strain, hits give high values
In short: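 Compounds are added to genetically altered yeast, and growth is compared with cultures given vehicle alone to give percent inhibition.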

[11] = NCI Yeast Anticancer Drug Screen. Data for the CLN2oe strain (AID 163);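 further: 0% = growth of vehicle-only control cultures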; settings: S. cerevisiae CLN2oe strain, hits give high values
In short: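 Compounds are applied to yeast harbouring a defined cell-cycle control change; reduced growth compared with vehicle-treated controls gives the value.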

[12] = NCI Yeast Anticancer Drug Screen. Data for the cln2 rad14 strain (AID 165);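 further: 0% = growth equal to vehicle treated cultures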; settings: S. cerevisiae cln2 rad14 strain, hits give high values
In short: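 Readout is yeast growth inhibition versus vehicle-treated controls, using a strain with cln2 and rad14 alterations exposed to compound.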

[13] = NCI Yeast Anticancer Drug Screen. Data for the bub3 strain (AID 167); settings: S. cerevisiae bub3 mutant strain, hits give high values
In short: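 Yeast carrying a defined mutation is treated with each compound, and growth is compared with that of vehicle-exposed cells to give inhibition.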

[14] = NCI Yeast Anticancer Drug Screen. Data for the wt2 strain (AID 169);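 further: 0% = growth of vehicle-treated yeast cultures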; settings: S. cerevisiae wt2 strain growth inhibition, hits give high values
In short: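 Against vehicle-treated controls, the growth of yeast exposed to each compound was compared, and the inhibition was recorded.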

[15] = NCI Yeast Anticancer Drug Screen. Data for the mlh1 strain (AID 171);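 further: 0% = growth of vehicle-treated control cultures of the same strain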; settings: S. cerevisiae mlh1 strain growth inhibition, hits give high values
In short: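 Measured: yeast growth. Reference: vehicle-treated controls. Organism: strain with a defined alteration affecting DNA damage repair or cell cycle control, treated with compound.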

[16] = at 5.0 µM (retest, dose inferred, filed as 0.5)
[17] = at 50.0 µM (retest, dose inferred, filed as 5.0)

Measured: growth inhibition

CC(CC(C)(C)[N+](C)(C)C)[N+](C)(C)C (centres undefined)
active: [2]; [17] 97% | [2]; at 50.0 µM 94.3%
inactive: [1]; at 1.2 µM 2% | [1]; at 3.7 µM 3% | [1]; at 11.0 µM 1% | [1]; at 33.0 µM 4% | [1]; at 100.0 µM -1% | [2]; [16] 12% | [3]; at 1.2 µM 11% | [3]; at 3.7 µM 8% | [3]; at 11.0 µM 14% | [3]; at 33.0 µM 15% | [3]; at 100.0 µM 20%

CC(C)C1=CC2=C[C@H](O)[C@H]3C(C)(C)CCC[C@]3(C)C2=C(O)C1=O
active: [4]; at 11.0 µM 99% | [4]; at 33.0 µM 99% | [4]; at 100.0 µM 94% | [5]; at 33.0 µM 97% | [5]; at 100.0 µM 94% | [6]; at 11.0 µM 99% | [6]; at 33.0 µM 99% | [6]; at 100.0 µM 95% | [7]; at 11.0 µM 98% | [7]; at 33.0 µM 98% | [7]; [17] 98% | [7]; at 50.0 µM 92.8% | [7]; at 100.0 µM 93% | [8]; at 11.0 µM 95% | [8]; at 33.0 µM 99% | [8]; [17] 99% | [8]; at 50.0 µM 93.5% | [8]; at 100.0 µM 96% | [9]; at 11.0 µM 100% | [9]; at 33.0 µM 99% | [9]; at 100.0 µM 95% | [10]; [17] 98% | [10]; at 50.0 µM 93.3% | [11]; at 11.0 µM 76% | [11]; at 33.0 µM 99% | [11]; at 100.0 µM 95% | [12]; [17] 98% | [12]; at 50.0 µM 91.5% | [13]; at 11.0 µM 79% | [13]; at 33.0 µM 99% | [13]; [17] 98% | [13]; at 50.0 µM 92.3% | [13]; at 100.0 µM 96% | [1]; at 11.0 µM 99% | [1]; at 33.0 µM 98% | [1]; at 100.0 µM 95% | [2]; [17] 98% | [2]; at 50.0 µM 92.3% | [3]; at 11.0 µM 99% | [3]; at 33.0 µM 99% | [3]; at 100.0 µM 92%
inactive: [4]; at 1.2 µM -3% | [4]; at 3.7 µM 13% | [5]; at 1.2 µM 0% | [5]; at 3.7 µM 19% | [5]; at 11.0 µM 69% | [6]; at 1.2 µM -3% | [6]; at 3.7 µM -7% | [7]; at 1.2 µM -6% | [7]; at 3.7 µM 13% | [7]; [16] 29% | [8]; at 1.2 µM -3% | [8]; at 3.7 µM -1% | [8]; [16] 54% | [9]; at 1.2 µM 6% | [9]; at 3.7 µM 23% | [10]; [16] 68% | [11]; at 1.2 µM -4% | [11]; at 3.7 µM 4% | [12]; [16] 8% | [13]; at 1.2 µM 2% | [13]; at 3.7 µM 9% | [13]; [16] 41% | [1]; at 1.2 µM 8% | [1]; at 3.7 µM 15% | [2]; [16] 62% | [3]; at 1.2 µM -6% | [3]; at 3.7 µM 27%

BrCc1cccc2ccc3cccc(CBr)c3c12
active: [7]; [17] 85% | [8]; [17] 97% | [10]; [17] 85% | [10]; at 50.0 µM 72% | [2]; [17] 96% | [2]; at 50.0 µM 73.5%
inactive: [5]; at 1.2 µM -4% | [5]; at 3.7 µM 0% | [5]; at 11.0 µM 12% | [5]; at 33.0 µM 18% | [5]; at 100.0 µM 24% | [6]; at 1.2 µM 2% | [6]; at 3.7 µM 0% | [6]; at 11.0 µM 1% | [6]; at 33.0 µM -2% | [6]; at 100.0 µM 3% | [7]; at 1.2 µM -3% | [7]; at 3.7 µM -3% | [7]; [16] -1% | [7]; at 11.0 µM 0% | [7]; at 33.0 µM 1% | [7]; at 50.0 µM 66.3% | [7]; at 100.0 µM 10% | [8]; at 1.2 µM -2% | [8]; at 3.7 µM -1% | [8]; [16] -5% | [8]; at 11.0 µM -2% | [8]; at 33.0 µM -3% | [8]; at 50.0 µM 21.8% | [8]; at 100.0 µM -2% | [9]; at 1.2 µM -2% | [9]; at 3.7 µM -2% | [9]; at 11.0 µM -2% | [9]; at 33.0 µM -2% | [9]; at 100.0 µM 2% | [10]; [16] -3% | [11]; at 1.2 µM -2% | [11]; at 3.7 µM 0% | [11]; at 11.0 µM -3% | [11]; at 33.0 µM -13% | [11]; at 100.0 µM -12% | [12]; [16] -15% | [12]; [17] 21% | [12]; at 50.0 µM -24% | [13]; at 1.2 µM -12% | [13]; at 3.7 µM -14% | [13]; [16] 4% | [13]; at 11.0 µM -8% | [13]; at 33.0 µM -11% | [13]; [17] 50% | [13]; at 50.0 µM 65% | [13]; at 100.0 µM -6% | [14]; at 1.2 µM -2% | [14]; at 3.7 µM -5% | [14]; at 11.0 µM -4% | [14]; at 33.0 µM -6% | [14]; at 100.0 µM -4% | [15]; at 1.2 µM -3% | [15]; at 3.7 µM -3% | [15]; at 11.0 µM -2% | [15]; at 33.0 µM -2% | [15]; at 100.0 µM 1% | [1]; at 1.2 µM -3% | [1]; at 3.7 µM -3% | [1]; at 11.0 µM -4% | [1]; at 33.0 µM -3% | [1]; at 100.0 µM -1% | [2]; [16] -1% | [3]; at 1.2 µM -4% | [3]; at 3.7 µM 0% | [3]; at 11.0 µM -1% | [3]; at 33.0 µM 0% | [3]; at 100.0 µM 11%
